Our source for the Percent Effect values is ChEMBL document CHEMBL3988442, “University of Dundee, Small-Polar-MMV Screening Library” (2021).

The target of the first assay is AMP-activated protein kinase, AMPK (Homo sapiens) (UniProt P54646+O43741+P54619+Q9UGJ0+Q9Y478+Q13131+Q9UGI9). Put plainly: AMP-dependent Kinase enzyme assay. An in vitro enzyme assay that detects ADP turnover that is directly proportional to AMPK activity. This uses naive AMPK that is activated during the assay with MK-8722. The format is functional. Also on record: scale not given: direction of the effect not stated beside the values. Conditions: 30 µM.
With `CCn1cc(Br)c(C(=O)NCc2cccnc2)n1`, the Percent Effect is -1.81%.

In the case of `Cn1nc2c(cc1=O)CN(CCc1nc3ccccc3c(=O)[nH]1)CC2`, the Percent Effect was -206%.

In the case of `COc1cccc2c1OCC(CNC(=O)CSc1nc(N)n[nH]1)C2` (stereo not drawn), the Percent Effect is -3.58%.

On to `COCCCNC(=O)CN(C)C(=O)c1cc(C)ccc1N(C)C(C)C`, for which the Percent Effect is -5.29%.

With `c1ccc2sc(CN3CCCC3c3noc(C4CC4)n3)nc2c1` (stereo not drawn), the Percent Effect is -1.08%.

For `COCCO[C@@H]1CCN(Cc2csc(C)n2)[C@H]1Cc1ccccc1`, the Percent Effect is -0.151%.

Take `C[C@@H]1CN(C(=O)c2ccsc2)C[C@]12CCN(c1ccsc1)C2=O`: the Percent Effect is 13.8%.

On to `CC(O)CC(C)(C)CNC(=O)NCc1cccc(-n2cncn2)c1` (stereo not drawn), for which the Percent Effect is -0.791%.

For `Cc1c(C(=O)NCC(C)C)nnn1-c1cccc2c1CCN(C)C2`, the Percent Effect was found to be 0.913%.

`COc1ccc(CNCC(C)Oc2ccccn2)cc1Br` (stereo not drawn): the Percent Effect is -6.72%.

For the compound `Cc1ccc(CN2CCc3ncc(CNS(C)(=O)=O)n3CC2)o1`, the Percent Effect is -1.38%.

For `Cc1nc(CN2CCCC(NCc3c(C)nc4sccn34)C2)no1` (stereo not drawn), the Percent Effect was -2.06%.

Turning to `Cc1cn2nc(N3CCCN(Cc4noc(C)n4)CC3)sc2n1`, the Percent Effect stood at 7.75%.

Regarding `CC(NC(=O)NCCNc1cnccn1)c1cccs1` (stereo not drawn), the Percent Effect came to 1.73%.

With `CCOCC1CN(Cc2cccc(C#N)c2)Cc2nccn2C1` (stereo not drawn), the Percent Effect was 2.91%.

As to `COc1ccc(OCc2nc(C(=O)N3CC[C@H](O)[C@@H](O)C3)co2)cc1`, the Percent Effect is -0.405%.

On to `O=C(CN1CCCC1Cn1cncn1)NCCc1c(F)cccc1F` (stereo not drawn), for which the Percent Effect was -9.7%.

Regarding `CN(C)c1ncnc2c1CCN(CC1CCOC1)CC2` (stereo not drawn), the Percent Effect was found to be 4.65%.

Turning to `CC(C)N(CC(N)=O)Cc1csc(COc2ccc(F)cc2)n1`, the Percent Effect was -6.77%.

As to `Cc1nc(CN2CCCN(C(=O)c3ccccn3)CC2)oc1C`, the Percent Effect was 0.524%.

Take `O=C(c1cccnc1N1CCOCC1)N1CCCC1Cn1cccn1` (stereo not drawn): the Percent Effect was determined as 5.93%.

`CCN(C(=O)CN(C)C(c1cccc(F)c1)c1ccccn1)C1CC1` (stereo not drawn): the Percent Effect was -4.08%.

For the compound `Cc1nc(C2(NCC(=O)NCCc3cccs3)CCCC2)no1`, the Percent Effect was -3.1%.

On to `CO[C@H]1CN(C(=O)c2ccccn2)[C@@H]2CCCO[C@H]12`, for which the Percent Effect is 2.92%.

For `CCO[C@@H]1CO[C@@]2(CCCN(C(=O)c3ccc(OC)c(F)c3)C2)C1`, the Percent Effect amounted to 6.36%.

Consider `CC(C)S(=O)(=O)c1nnc(CCNC(=O)OC(C)(C)C)o1`, for which the Percent Effect came out at 2.34%.

Regarding `CCc1c(C(=O)NC2CCS(=O)(=O)C2)cnn1-c1ccc(F)cc1` (stereo not drawn), the Percent Effect was -2.59%.

With `CCn1nccc1CNC(=O)NC1CCCCC1`, the Percent Effect was found to be 7.6%.

As for `CN(Cc1ccsc1)C(=O)Nc1cccnc1N1CCCC1`, the Percent Effect is -31.4%.

Take `CCCC1(CO)CCCN(c2ncccc2F)C1` (stereo not drawn): the Percent Effect was -4.77%.

For `Cc1nc[nH]c1-c1nc2cc(S(=O)(=O)N3CCCC3)ccc2n1C`, the Percent Effect amounted to 12.9%.

Take `CCNC(=O)N(C)Cc1ccc(SC)c(OC)c1`: the Percent Effect is -5.93%.

`COCC(=O)N1CCC(c2nc3ccc(-c4ccccc4)cn3n2)CC1`: the Percent Effect was determined as 4.81%.

Regarding `CC(C(=O)NCc1ccnc(N2CCN(C)CC2)c1)n1cccn1` (stereo not drawn), the Percent Effect is -0.213%.

In the case of `CCc1c(C)nc2cc(C3CCN(Cc4ccccc4F)C3)nn2c1O` (stereo not drawn), the Percent Effect is -7.43%.

As to `O=C(COc1ccc(C(F)(F)F)cc1)NS(=O)(=O)c1cccnc1`, the Percent Effect came out at 4.15%.

For the compound `CN(C)S(=O)(=O)c1ccc(OCCNCCn2cccn2)cc1`, the Percent Effect was 2.35%.

In the case of `O=C(CN1CCCC(O)C1)NC(=O)NCc1cccs1` (stereo not drawn), the Percent Effect was found to be 7.52%.

For `CCOc1ncccc1CNC(=O)N1CCCC1c1ccncc1` (stereo not drawn), the Percent Effect is -2.16%.

In another assay the target is Sialic acid-binding Ig-like lectin 9 (Homo sapiens) (UniProt Q9Y336). The assay is described as follows: Hs-Siglec9 ALPHAscreen SOP 20170721. Also on record: scale not given: direction of the effect not stated beside the values. Conditions: 10 µM. A general note: In Alpha technology, singlet oxygen from a donor bead excites a nearby acceptor bead.
Chain of Sialic acid-binding Ig-like lectin 9 (Homo sapiens) (Q9Y336 whole entry): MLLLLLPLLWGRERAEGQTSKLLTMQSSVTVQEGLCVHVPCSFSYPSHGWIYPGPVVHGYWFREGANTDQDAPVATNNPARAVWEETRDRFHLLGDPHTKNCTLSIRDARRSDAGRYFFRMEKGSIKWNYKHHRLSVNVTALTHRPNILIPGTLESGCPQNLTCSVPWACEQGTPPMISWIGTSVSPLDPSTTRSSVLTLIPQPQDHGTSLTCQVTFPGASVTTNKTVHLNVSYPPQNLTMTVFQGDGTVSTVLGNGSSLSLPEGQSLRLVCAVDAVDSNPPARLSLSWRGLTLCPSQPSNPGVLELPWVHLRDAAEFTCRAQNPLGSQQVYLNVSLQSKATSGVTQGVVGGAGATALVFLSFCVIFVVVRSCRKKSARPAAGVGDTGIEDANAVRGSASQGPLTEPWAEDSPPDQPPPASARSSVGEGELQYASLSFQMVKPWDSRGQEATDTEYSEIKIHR
`CCn1cc(Br)c(C(=O)NCc2cccnc2)n1`: the Percent Effect turned out to be 5.82%.

`Cn1nc2c(cc1=O)CN(CCc1nc3ccccc3c(=O)[nH]1)CC2`: the Percent Effect was -0.89%.

As to `COc1cccc2c1OCC(CNC(=O)CSc1nc(N)n[nH]1)C2` (stereo not drawn), the Percent Effect worked out at 26.8%.

With `COCCCNC(=O)CN(C)C(=O)c1cc(C)ccc1N(C)C(C)C`, the Percent Effect came to 6.07%.

In the case of `c1ccc2sc(CN3CCCC3c3noc(C4CC4)n3)nc2c1` (stereo not drawn), the Percent Effect is -2.6%.

Turning to `COCCO[C@@H]1CCN(Cc2csc(C)n2)[C@H]1Cc1ccccc1`, the Percent Effect was -7.92%.

In the case of `C[C@@H]1CN(C(=O)c2ccsc2)C[C@]12CCN(c1ccsc1)C2=O`, the Percent Effect was -0.135%.

Take `CC(O)CC(C)(C)CNC(=O)NCc1cccc(-n2cncn2)c1` (stereo not drawn): the Percent Effect is 7.51%.

As for `Cc1c(C(=O)NCC(C)C)nnn1-c1cccc2c1CCN(C)C2`, the Percent Effect amounted to 2.87%.

For the compound `COc1ccc(CNCC(C)Oc2ccccn2)cc1Br` (stereo not drawn), the Percent Effect stood at 0.831%.

Regarding `Cc1ccc(CN2CCc3ncc(CNS(C)(=O)=O)n3CC2)o1`, the Percent Effect was 6.78%.

For the compound `Cc1nc(CN2CCCC(NCc3c(C)nc4sccn34)C2)no1` (stereo not drawn), the Percent Effect was -6.92%.

In the case of `Cc1cn2nc(N3CCCN(Cc4noc(C)n4)CC3)sc2n1`, the Percent Effect is 2.12%.

Regarding `CC(NC(=O)NCCNc1cnccn1)c1cccs1` (stereo not drawn), the Percent Effect worked out at 3.58%.

Take `CCOCC1CN(Cc2cccc(C#N)c2)Cc2nccn2C1` (stereo not drawn): the Percent Effect worked out at 1.44%.

With `COc1ccc(OCc2nc(C(=O)N3CC[C@H](O)[C@@H](O)C3)co2)cc1`, the Percent Effect was 4.91%.

In the case of `O=C(CN1CCCC1Cn1cncn1)NCCc1c(F)cccc1F` (stereo not drawn), the Percent Effect came to 10.3%.

Turning to `CN(C)c1ncnc2c1CCN(CC1CCOC1)CC2` (stereo not drawn), the Percent Effect is -0.235%.

In the case of `CC(C)N(CC(N)=O)Cc1csc(COc2ccc(F)cc2)n1`, the Percent Effect turned out to be 1.71%.

For `Cc1nc(CN2CCCN(C(=O)c3ccccn3)CC2)oc1C`, the Percent Effect is -0.904%.

Turning to `O=C(c1cccnc1N1CCOCC1)N1CCCC1Cn1cccn1` (stereo not drawn), the Percent Effect turned out to be 8.78%.

In the case of `CCN(C(=O)CN(C)C(c1cccc(F)c1)c1ccccn1)C1CC1` (stereo not drawn), the Percent Effect was 9.51%.

On to `Cc1nc(C2(NCC(=O)NCCc3cccs3)CCCC2)no1`, for which the Percent Effect was 0.327%.

As to `CO[C@H]1CN(C(=O)c2ccccn2)[C@@H]2CCCO[C@H]12`, the Percent Effect is 0.754%.

Turning to `CCO[C@@H]1CO[C@@]2(CCCN(C(=O)c3ccc(OC)c(F)c3)C2)C1`, the Percent Effect is -0.114%.

Consider `CC(C)S(=O)(=O)c1nnc(CCNC(=O)OC(C)(C)C)o1`, for which the Percent Effect was -6.84%.

For `CCc1c(C(=O)NC2CCS(=O)(=O)C2)cnn1-c1ccc(F)cc1` (stereo not drawn), the Percent Effect is -6.54%.

With `CCn1nccc1CNC(=O)NC1CCCCC1`, the Percent Effect is -2.52%.

For the compound `CN(Cc1ccsc1)C(=O)Nc1cccnc1N1CCCC1`, the Percent Effect was -9.07%.

On to `CCCC1(CO)CCCN(c2ncccc2F)C1` (stereo not drawn), for which the Percent Effect amounted to 3.77%.

As for `Cc1nc[nH]c1-c1nc2cc(S(=O)(=O)N3CCCC3)ccc2n1C`, the Percent Effect was found to be 8.67%.

In the case of `CCNC(=O)N(C)Cc1ccc(SC)c(OC)c1`, the Percent Effect was 0.171%.

As for `COCC(=O)N1CCC(c2nc3ccc(-c4ccccc4)cn3n2)CC1`, the Percent Effect was found to be 3.2%.

As to `CC(C(=O)NCc1ccnc(N2CCN(C)CC2)c1)n1cccn1` (stereo not drawn), the Percent Effect came out at 6.59%.

Take `CCc1c(C)nc2cc(C3CCN(Cc4ccccc4F)C3)nn2c1O` (stereo not drawn): the Percent Effect is -10.9%.

For the compound `O=C(COc1ccc(C(F)(F)F)cc1)NS(=O)(=O)c1cccnc1`, the Percent Effect was -3.63%.

In the case of `CN(C)S(=O)(=O)c1ccc(OCCNCCn2cccn2)cc1`, the Percent Effect was -1.53%.

For `O=C(CN1CCCC(O)C1)NC(=O)NCc1cccs1` (stereo not drawn), the Percent Effect is -8.38%.

Take `CCOc1ncccc1CNC(=O)N1CCCC1c1ccncc1` (stereo not drawn): the Percent Effect turned out to be 2.11%.
